Measured values: PubChem BioAssay AID1159580 (chemical genetic matrix, 2015)
About 2,000 (36%) of roughly 5,500 compounds were called active. About 18% were inconclusive and are not listed. No stated cut-off is given here; in the data, active means normalized growth mostly below about 0.91 (no sharp cut-off); inconclusive means no clear call, values can overlap the other calls; inactive means mostly above about 0.92. The list shows a part of the results.

Assay: chemical genetic growth profiling, strain panel (AID 1159580);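 further: tested at 20 µM; growth read once vehicle control cultures reached saturation at 30 °C; 1 = growth at the plate median or of vehicle wells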
Settings: growth OD

Measured: normalized growth

O=c1cc(-c2ccc(O)cc2)oc2cc(O[C@@H]3O[C@H](CO)[C@@H](O)[C@H](O)[C@H]3O)cc(O)c12
inactive: S. cerevisiae deletion strains, locus YJR075W, strain HOC1, stronger effect = lower value 0.993 | S. cerevisiae deletion strains, locus YKL009W, strain mrt4, stronger effect = lower value 0.936 | S. cerevisiae deletion strains, locus YKL068W, stronger effect = lower value 0.989 | S. cerevisiae deletion strains, locus YKL085W, strain MDH1 (second series), stronger effect = lower value 0.974 | S. cerevisiae deletion strains, locus YKL085W, strain MDH1, stronger effect = lower value 0.974 | S. cerevisiae deletion strains, locus YKL160W, strain elf1, stronger effect = lower value 0.985 | S. cerevisiae deletion strains, locus YKR001C, strain vps1, stronger effect = lower value 0.958 | S. cerevisiae deletion strains, locus YKR026C, strain gcn3, stronger effect = lower value 1.01 | S. cerevisiae deletion strains, locus YKR091W, strain srl3, stronger effect = lower value 1 | S. cerevisiae deletion strains, locus YLL001W, strain dnm1, stronger effect = lower value 1.01 | S. cerevisiae deletion strains, locus YLL026W, stronger effect = lower value 1.01 | S. cerevisiae deletion strains, locus YLL041C, strain sdh2, stronger effect = lower value 1 | S. cerevisiae deletion strains, locus YLR027C, strain aat2, stronger effect = lower value 0.997 | S. cerevisiae deletion strains, locus YLR039C, strain RIC1, stronger effect = lower value 0.996 | S. cerevisiae deletion strains, locus YLR058C, strain SHM2, stronger effect = lower value 0.989 | S. cerevisiae deletion strains, locus YLR102C, strain apc9, stronger effect = lower value 0.968 | S. cerevisiae deletion strains, locus YLR113W, strain HOG1, stronger effect = lower value 1.03 | S. cerevisiae deletion strains, locus YLR221C, strain rsa3, stronger effect = lower value 1.04 | S. cerevisiae deletion strains, locus YLR258W, strain gsy2, stronger effect = lower value 0.996 | S. cerevisiae deletion strains, locus YLR262C, strain YPT6 (second series), stronger effect = lower value 1.02 | S. cerevisiae deletion strains, locus YLR262C, strain YPT6, stronger effect = lower value 0.971 | S. cerevisiae deletion strains, locus YLR268W, strain sec22, stronger effect = lower value 0.963 | S. cerevisiae deletion strains, locus YLR320W, strain mms22, stronger effect = lower value 1.05 | S. cerevisiae deletion strains, locus YLR330W, strain CHS5, stronger effect = lower value 0.985 | S. cerevisiae deletion strains, locus YLR342W, strain FKS1 (second series), stronger effect = lower value 0.98 | S. cerevisiae deletion strains, locus YLR342W, strain FKS1, stronger effect = lower value 1.01 | S. cerevisiae deletion strains, locus YLR357W, strain rsc2, stronger effect = lower value 1.01 | S. cerevisiae deletion strains, locus YLR370C, strain arc18, stronger effect = lower value 0.976 | S. cerevisiae deletion strains, locus YLR371W, strain rom2, stronger effect = lower value 0.964 | S. cerevisiae deletion strains, locus YLR384C, strain iki3, stronger effect = lower value 1.01 | S. cerevisiae deletion strains, locus YLR418C, strain cdc73, stronger effect = lower value 0.964 | S. cerevisiae deletion strains, locus YML016C, strain PPZ1, stronger effect = lower value 0.988 | S. cerevisiae deletion strains, locus YML032C, strain rad52, stronger effect = lower value 0.973 | S. cerevisiae deletion strains, locus YML120C, strain ndi1, stronger effect = lower value 0.986 | S. cerevisiae deletion strains, locus YML124C, strain tub3, stronger effect = lower value 0.983 | S. cerevisiae deletion strains, locus YMR058W, strain fet3, stronger effect = lower value 1.02 | S. cerevisiae deletion strains, locus YMR078C, strain ctf18, stronger effect = lower value 1.01 | S. cerevisiae deletion strains, locus YMR125W, strain sto1, stronger effect = lower value 0.968 | S. cerevisiae deletion strains, locus YMR129W, stronger effect = lower value 1 | S. cerevisiae deletion strains, locus YMR205C, strain PFK2, stronger effect = lower value 1.01 | S. cerevisiae deletion strains, locus YMR223W, strain ubp8, stronger effect = lower value 1.01 | S. cerevisiae deletion strains, locus YMR231W, strain pep5, stronger effect = lower value 1 | S. cerevisiae deletion strains, locus YMR307W, strain GAS1, stronger effect = lower value 1.02 | S. cerevisiae deletion strains, locus YNL067W, strain RPL9B, stronger effect = lower value 1.01 | S. cerevisiae deletion strains, locus YNL071W, strain lat1, stronger effect = lower value 0.995 | S. cerevisiae deletion strains, locus YNL153C, strain GIM3, stronger effect = lower value 1 | S. cerevisiae deletion strains, locus YNL183C, strain NPR1, stronger effect = lower value 0.975 | S. cerevisiae deletion strains, locus YNL209W, strain ssb2, stronger effect = lower value 0.994 | S. cerevisiae deletion strains, locus YNL233W, strain BNI4, stronger effect = lower value 0.987 | S. cerevisiae deletion strains, locus YNL248C, strain rpa49, stronger effect = lower value 1.08 | S. cerevisiae deletion strains, locus YNL250W, strain rad50, stronger effect = lower value 0.98 | S. cerevisiae deletion strains, locus YNL271C, strain bni1, stronger effect = lower value 0.975 | S. cerevisiae deletion strains, locus YNL298W, strain CLA4, stronger effect = lower value 0.98 | S. cerevisiae deletion strains, locus YNL307C, strain MCK1, stronger effect = lower value 0.973 | S. cerevisiae deletion strains, locus YNL322C, strain KRE1 (second series), stronger effect = lower value 0.993 | S. cerevisiae deletion strains, locus YNL322C, strain KRE1, stronger effect = lower value 0.987 | S. cerevisiae deletion strains, locus YNR049C, strain mso1, stronger effect = lower value 1.03 | S. cerevisiae deletion strains, locus YNR052C, strain pop2, stronger effect = lower value 0.997 | S. cerevisiae deletion strains, locus YOL012C, strain htz1 0.98 | S. cerevisiae deletion strains, locus YOL147C, strain pex11, stronger effect = lower value 0.978 | S. cerevisiae deletion strains, locus YOR001W, strain rrp6, stronger effect = lower value 1.04 | S. cerevisiae deletion strains, locus YOR061W, strain CKA2, stronger effect = lower value 0.979 | S. cerevisiae deletion strains, locus YOR069W, strain VPS5, stronger effect = lower value 0.978 | S. cerevisiae deletion strains, locus YOR070C, strain gyp1, stronger effect = lower value 1.02 | S. cerevisiae deletion strains, locus YOR080W, strain dia2, stronger effect = lower value 1.01 | S. cerevisiae deletion strains, locus YOR083W, strain WHI5, stronger effect = lower value 0.974 | S. cerevisiae deletion strains, locus YOR106W, strain vam3, stronger effect = lower value 0.966 | S. cerevisiae deletion strains, locus YOR136W, strain idh2, stronger effect = lower value 0.958 | S. cerevisiae deletion strains, locus YOR144C, strain elg1, stronger effect = lower value 0.98 | S. cerevisiae deletion strains, locus YOR184W, strain ser1, stronger effect = lower value 1 | S. cerevisiae deletion strains, locus YOR231W, strain MKK1, stronger effect = lower value 1.05 | S. cerevisiae deletion strains, locus YOR265W, strain rbl2, stronger effect = lower value 1.01 | S. cerevisiae deletion strains, locus YOR270C, strain vph1, stronger effect = lower value 1.06 | S. cerevisiae deletion strains, locus YOR290C, strain snf2, stronger effect = lower value 0.961 | S. cerevisiae deletion strains, locus YOR316C, strain cot1, stronger effect = lower value 0.969 | S. cerevisiae deletion strains, locus YPL051W, strain arl3, stronger effect = lower value 1.03 | S. cerevisiae deletion strains, locus YPL078C, strain atp4, stronger effect = lower value 0.968 | S. cerevisiae deletion strains, locus YPL106C, strain sse1, stronger effect = lower value 1 | S. cerevisiae deletion strains, locus YPL240C, strain hsp82, stronger effect = lower value 1.01 | S. cerevisiae deletion strains, locus YPL241C, strain CIN2, stronger effect = lower value 0.994 | S. cerevisiae deletion strains, locus YPL256C, strain CLN2, stronger effect = lower value 1 | S. cerevisiae deletion strains, locus YPR119W, strain clb2, stronger effect = lower value 0.989 | S. cerevisiae deletion strains, locus YPR141C, strain kar3, stronger effect = lower value 0.968 | S. cerevisiae deletion strains, locus YPR163C, strain tif3, stronger effect = lower value 0.982 | S. cerevisiae deletion strains, locus YPR167C, strain met16, stronger effect = lower value 0.979 | S. cerevisiae deletion strains, strain wtn01, stronger effect = lower value 0.955 | S. cerevisiae strains, strain wild type, stronger effect = lower value 0.993
